Experimental data from PubChem BioAssay (NCI).
Compounds without any hit were thinned out: in the full panel of roughly 83,000, 20% have a hit.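 Testing used 96-well plates and a 48-hour single-concentration exposure. Example: -40 means 40% of the starting cells died.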 Calls of active or inactive are those of the source. How the source made its calls: active means growth percent below 10; inactive means the rest.

What was measured:
Assay in all cases: NCI-60 one-dose screen, 48 h (100 = growth as untreated, 0 = no growth, -100 = all killed)
Conditions in all cases: 10 µM unless noted
[1] = tested on: NCI-H23 lung
[2] = tested on: NCI-H226 lung
[3] = tested on: NCI-H322M lung
[4] = tested on: HOP-62 NSCLC
[5] = tested on: NCI-H460 lung
[6] = tested on: HOP-92 NSCLC
[7] = tested on: NCI-H522 lung
[8] = tested on: A549/ATCC NSCLC
[9] = tested on: 786-0 renal
[10] = tested on: COLO 205 colon
[11] = tested on: DU-145 prostate
[12] = tested on: K-562 leukemia
[13] = tested on: MALME-3M melanoma
[14] = tested on: MDA-MB-231 breast
[15] = tested on: RXF 393 renal
[16] = tested on: SF-268 CNS
[17] = tested on: SF-295 CNS
[18] = tested on: SF-539 CNS
[19] = tested on: UACC-257 melanoma
[20] = tested on: M14 melanoma

Measured: growth

CC(C)=CC1C(C(=O)OCc2cccc(Oc3ccccc3)c2)C1(C)C (stereo not given)
inactive: [1] 88.6% | [2] 102% | [3] 96.5% | [4] 110% | [5] 98.6% | [6] 56.8% | [7] 73.5% | [8] 92.4% | [9] 81.3% | [10] 101% | [11] 109% | [12] 92.6% | [13] 87.8% | [14] 90.2% | [15] 121% | [16] 113% | [17] 90.3% | [18] 110% | [19] 104% | [20] 95.3%

O=C(N/N=C/c1ccc(N(CCCl)CCCl)cc1)c1cccc2ccccc12
inactive: [1] 85.7% | [2] 74.3% | [3] 102% | [4] 59.5% | [5] 47% | [6] 55.5% | [7] 47.9% | [8] 58.4% | [9] 74.2% | [10] 86.3% | [11] 85.3% | [12] 38.9% | [13] 84.8% | [14] 86.9% | [15] 93.3% | [16] 77.4% | [17] 78.7% | [18] 78.6% | [19] 79.1% | [20] 51.7%

CCCCCCCCC(CO)NCCc1ccccc1 (stereo not given)
inactive: [1] 105% | [2] 98.6% | [3] 88.8% | [4] 98% | [5] 102% | [6] 77.9% | [7] 73.7% | [8] 83.7% | [9] 102% | [10] 107% | [11] 102% | [12] 80.7% | [13] 109% | [14] 93.1% | [15] 136% | [16] 99.7% | [17] 98.1% | [18] 115% | [19] 85.7% | [20] 92.5%

NC(=O)C(Br)c1ccccc1 (stereo not given)
inactive: [1] 89.9% | [2] 88.7% | [3] 99.6% | [4] 103% | [5] 108% | [6] 99.6% | [7] 53.5% | [8] 91.8% | [9] 107% | [10] 103% | [11] 103% | [12] 84.3% | [13] 74.9% | [14] 87.8% | [15] 104% | [16] 79.6% | [17] 97% | [18] 109% | [19] 83.3% | [20] 73.3%

CC[C@H](C)[C@H](NC(=O)C12C3C4C1C1C2C3C41NC(C)=O)C(=O)N(C)[C@H](C[C@@H](OC(C)=O)c1nc(C(=O)N[C@@H](Cc2ccccc2)C[C@H](C)C(=O)OC)cs1)C(C)C (stereo not given in full)
active: [5] 3.63% | [7] 6.65% | [10] -26.1% | [11] 1.99% | [12] 8.82% | [18] 5.34% | [20] 1.02%
inactive: [1] 25.1% | [2] 31.7% | [3] 51.5% | [4] 22.4% | [6] 30.2% | [8] 27.7% | [9] 12% | [13] 58.6% | [14] 22.1% | [15] 41.9% | [16] 27.5% | [17] 13% | [19] 44.2%

NC1CC2CCCCC2CC1(O)c1ccccc1 (stereo not given)
inactive: [1] 94.7% | [2] 92.2% | [3] 103% | [4] 106% | [5] 103% | [6] 88.6% | [7] 97.8% | [8] 99.3% | [9] 99.6% | [10] 106% | [11] 103% | [12] 92.4% | [13] 96.1% | [14] 99.8% | [15] 101% | [16] 102% | [17] 114% | [18] 99.1% | [19] 98% | [20] 100%

C[C@@H]1CCC2[C@@H](C)[C@H](OC(=O)CCC(=O)NCCNC(=O)Cc3cc(=O)oc4cc(N(C)C)ccc34)O[C@@H]3O[C@]4(C)CC[C@@H]1C23OO4 (stereo not given in full)
active: [7] -4.8%
inactive: [1] 21.5% | [2] 65.3% | [3] 79.2% | [4] 82.8% | [5] 39.4% | [6] 29.3% | [8] 51.4% | [9] 36.7% | [10] 47.6% | [11] 94% | [12] 13.6% | [13] 49.6% | [14] 77% | [15] 61.7% | [16] 56.7% | [17] 41.8% | [18] 55.4% | [19] 59.1% | [20] 38.4%

COC(=O)[C@@H](C)C[C@H](Cc1ccccc1)NC(=O)c1csc([C@@H](C[C@H](C(C)C)N(C)C(=O)[C@H](C)NC(=O)[C@H]2CCCN2C)OC(C)=O)n1
inactive: [1] 60.8% | [2] 68.2% | [3] 63.7% | [4] 63.6% | [5] 30.9% | [6] 37.6% | [8] 83% | [9] 45% | [10] 22.8% | [11] 51.6% | [12] 11.5% | [13] 56.2% | [14] 63.6% | [15] 21.8% | [16] 53.9% | [17] 31.1% | [18] 39.9% | [19] 36.4% | [20] 37.5%
active: [7] -10.7%

Nc1c(F)cc(-c2nc3cc(F)ccc3[se]2)cc1F
active: [2] -11.3%
inactive: [1] 49.4% | [3] 70.8% | [4] 58.9% | [5] 14.5% | [6] 74.8% | [7] 84.8% | [8] 46.5% | [9] 104% | [10] 13.4% | [11] 99.8% | [12] 85.8% | [13] 101% | [14] 54.6% | [15] 105% | [16] 91.4% | [17] 87.8% | [18] 96.3% | [19] 101% | [20] 90%

CN1CCC(O)(c2ccc(F)cc2)C(C(=O)c2ccc(F)cc2)C1 (stereo not given)
inactive: [1] 99.3% | [2] 108% | [3] 98.7% | [4] 97.2% | [5] 109% | [6] 96.4% | [7] 78.9% | [8] 101% | [9] 102% | [10] 115% | [11] 107% | [12] 99.1% | [13] 84.6% | [14] 104% | [15] 103% | [16] 106% | [17] 110% | [18] 96.8% | [19] 106% | [20] 106%

COc1cccc2c1c(C(=O)c1ccco1)cn2Cc1ccc(F)cc1
inactive: [1] 111% | [2] 96.3% | [3] 115% | [4] 125% | [5] 113% | [6] 63.4% | [7] 76.2% | [8] 112% | [9] 110% | [10] 123% | [11] 100% | [12] 253% | [13] 131% | [14] 89.9% | [15] 131% | [16] 114% | [17] 122% | [18] 113% | [19] 104% | [20] 131%

COc1ccc(/C=C\c2cc(OC)c(OC)c(OC)c2)c(NS(=O)(=O)c2ccc(Cl)cc2)c1O
inactive: [1] 21.8% | [2] 18.4% | [3] 40.8% | [4] 49.8% | [6] 48.3% | [8] 16.7% | [9] 25.5% | [10] 20.9% | [13] 58% | [15] 37.2% | [16] 16.2% | [19] 39.1% | [20] 12.8%
active: [5] 8.23% | [7] -36% | [11] -13.3% | [12] 9.26% | [14] 8.54% | [17] 0.936% | [18] 2.9%

CC(CO)NC1CCCCC1 (stereo not given)
inactive: [1] 103% | [2] 119% | [3] 102% | [4] 102% | [5] 108% | [6] 78% | [7] 103% | [8] 102% | [9] 100% | [10] 113% | [11] 105% | [12] 104% | [13] 103% | [14] 91.2% | [15] 114% | [16] 108% | [17] 113% | [18] 91.8% | [19] 104% | [20] 102%

COC(=O)[C@@H](C)C[C@H](Cc1ccccc1)NC(=O)c1nc([C@@H](C[C@H](C(C)C)N(C)C(=O)[C@@H](NC(=O)[C@H]2CCCCN2C)C(C)C)OC(C)=O)sc1C(C)C
inactive: [1] 24.6% | [2] 52.4% | [3] 38.1% | [4] 11.8% | [6] 30.6% | [13] 57.5% | [15] 23.7% | [16] 22.1% | [19] 50.7%
active: [5] 5.54% | [7] -9.43% | [8] 2.6% | [9] -6.11% | [10] -61.5% | [11] -0.426% | [12] 7.38% | [14] 2.67% | [17] -1.35% | [18] -22.2% | [20] -26.6%
